Rows were chosen to be rich in hits. Some 5.4% of all compounds tested hit in one or more screens of this group.
VACV mCherry inh – vaccinia inhibition (mCherry reporter); Vaccinia virus mCherry reporter infection, fluorescence; Potency, µM (series often up to 36.5 µM), without a hit: at the top dose activity change, negative = inhibition, most hits filed as inhibitors; 310,000 tested, 0.63% active; calls by dose curve; tested in A549 cells; further: nearly all actives have a fitted effect of over 35% in size
MARV entry inh – Marburg virus entry inhibition; Marburg virus pseudotyped entry inhibition, cell reporter; Potency, µM (highest dose often 37.8 µM), for inactives: at the top dose activity change, negative = inhibition, usual class: inhibitors; 300,000 tested, 1.8% active; AID 540276; calls by dose curve; tested in HEK293 cells
VACV Venus inh – inhibitors of vaccinia virus (Venus reporter); Vaccinia virus Venus reporter expression, fluorescence; Potency, µM (highest dose often 36.5 µM), for inactives: at the top dose activity change, negative = inhibition, usual class: inhibitors; 330,000 tested, 0.46% active; AID 720580; calls by dose curve; tested in A549 cells; further: nearly all actives have a fitted effect of over 30% in size
FMDV inh – antivirals against foot and mouth disease virus | AID 1159524 | FMDV antiviral cell-based qHTS | Potency, µM (doses to about 57.9 µM), for inactives: top-dose activity change, negative = inhibition, hits mostly inhibitors | 410,000 tested, 1.2% active; calls by dose curve; tested in HEK293T cells; further: read-out not given here; nearly all actives have a fitted effect of over 45% in size
Lassa entry inh – blocks Lassa virus binding to or entry into cells; AID 540256; 300,000 tested, 1.2% active; Lassa virus pseudotype entry inhibition, cell reporter; Potency, µM (titrated, usually from 37.9 µM), inactives show top-dose activity change, negative = inhibition, most hits filed as inhibitors; calls by dose curve; tested in HEK293 cells; further: nearly all actives have a fitted effect of over 50% in size
Sm TGR inh – blocks Schistosoma mansoni thioredoxin glutathione reductase. Q962Y6. purified TGR, DTNB reduction, TNB absorbance 405 nm. Potency, µM (titrated, usually from 114 µM), for the others: at the highest dose activity change, negative = inhibition, usual class: inhibitors. 360,000 tested, 3% active; active means well fitted inhibition curve with a large enough effect; inconclusive means small, poorly fitted or top-dose-only effect; inactive means no such curve, though single readings can be large or run the other way; further: nearly all actives have a fitted effect of over 60% in size
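First, TGR (20 nM dispensed) and NADPH were mixed with compound. Second, a 15 min room-temperature incubation followed. Third, further NADPH and then DTNB were added to start the reaction. Finally, TNB absorbance was monitored kinetically.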
Active calls of the source: *; i = inactive; ? = inconclusive; · = no result shown; ! = not active in a repeat; [ ] = another dose, or the depositor's remark. On the % scale 0 is the no-effect control and ±100 the full control effect; potency means the concentration at half of the fitted maximal effect.

SMILES	VACV mCherry inh	MARV entry inh	VACV Venus inh	FMDV inh	Lassa entry inh	Sm TGR inh
CN(c1ccccc1)S(=O)(=O)c1ccc(C(=O)N2CCc3ccccc3C2)cc1	i	·	-12%	-24%	·	8%
COC1(NC(=O)c2ccccc2)C(C)=CC(=O)C=C1C	i	1%[46.1 µM]	-14%	-10%	-3%	25µM*
Cc1cccc(C)c1C(OCCN(C)C)C1CCCCC1 (configuration not stated)	-10%	21µM*	-11%	?	?	-11%
N#C/C(=C\c1ccc(N2CCOCC2)cc1)c1ccccc1	?	?	?	32%	?	-6%
O=C(O)c1ccc(N=Cc2c(O)ccc3ccccc23)cc1	?	?	-18%	-5%	-3%[46.1 µM]	?
CCN(CC)CCCn1c(C)cc2c(c1=O)C(c1cccc(Cl)c1)C(C#N)=C(N)O2 (configuration not stated)	·	11µM*	-9%	2%	?	6%
O=C(CN1CCOCC1)Nc1ccc(Br)cc1	-25%	?	-7%	17%	27%	-1%
COc1ccc(CC2NCCC3(O)CCCCC23)cc1 (configuration not stated)	·	-1%	·	-15%	0%	?
COc1ccccc1C(=O)N[C@@H]1c2ccccc2C2(CCN(Cc3ccc4c(c3)OCO4)CC2)[C@H]1O	-28%	·	-18%	?	·	·
CCOC(=O)c1ccc(N2C(=O)CC(NC3CCN(C(=O)c4cccc(Cl)c4)CC3)C2=O)cc1 (configuration not stated)	-5%	-1%	4%	?	29%	50µM*
COc1cc(CN2CCCC(CO)(Cc3cccc(Cl)c3)C2)cc(OC)c1O (configuration not stated)	·	·	·	-6%	·	28µM*
CC(C)(Oc1ccc(Cl)cc1)C(=O)Nc1ccc(-c2nc3ncccc3o2)cc1	-6%	-10%[46.1 µM]	-11%	?	1%[46.1 µM]	10%
CC1(C)Cc2c(c(-c3ccco3)nc3sc4c(NCCCO)ncnc4c23)CO1	·	·	·	?	·	2µM*
CCOC(=O)N1CCN(c2c(N3CCN(C(=O)OCC)CC3)c(=O)c2=O)CC1	·	·	·	0%	·	4%
CCOc1cc(C=O)ccc1O	-3%	·	-5%	-11%	·	·
Cc1ccc(C(C)(C)C)cc1S(=O)(=O)N1CCC(C(=O)N2CCN(c3ccc(O)cc3)CC2)CC1	-9%	?	-15%	?	2.8µM*	-28%
O=C(NC(=S)Nc1cccnc1)c1cccc(Br)c1	-11%	?	11%	0%	1%[46.1 µM]	16µM*
Cc1oc(/N=C/c2ccc(O)cc2O)c(C#N)c1C	·	8%	·	0%	13%	50µM*
O=C(/C=C/c1ccc(O)cc1)c1ccccc1O	-19%	·	-7%	-32%	·	·
COc1cc2c(c(OC)c1OC)-c1ccc(N(C)CC(OC)OC)c(=O)cc1[C@@H](NC(C)=O)CC2	-30%	1µM*	-26%	-1%	?	-14%
COc1ccc(N(C(=O)c2cccnc2)S(=O)(=O)c2cccc([N+](=O)[O-])c2)cc1	-13%	-22%[46.1 µM]	1%	-7%	?	?
Cc1[nH]n(-c2ccccc2)c(=O)c1-c1ccc(Cl)cc1	-31%	2%[46.1 µM]	-27%	-13%	14%	-1%
COC(=O)CCCC1=CC2=C(c3ccccc3)C(=O)C(C)(OC(=O)C3CCCC3)C(=O)C2=CN1C1CCCCC1 (configuration not stated)	-19%	?	6%	-14%	·	20µM*
CN(CCC#N)C(=O)COC(=O)c1c2c(nc3ccccc13)/C(=C/c1ccco1)CC2	-6%	0%	-16%	27%	0%	10µM*
Cc1cccc(NC(=O)c2ccc(F)c(S(=O)(=O)NCc3ccc4c(c3)OCO4)c2)c1	-13%	·	-17%	3%	-11%[46.1 µM]	3%
SMILES	VACV mCherry inh	MARV entry inh	VACV Venus inh	FMDV inh	Lassa entry inh	Sm TGR inh
COc1ccccc1NC(=O)COc1ccc(/C=N/NC(=O)CSCc2ccc(Cl)cc2)cc1	i	?	-4%	18µM*	5%	-8%
CCOc1ccc(NCc2nnc(SCC(=O)Nc3nc(-c4ccccc4)cs3)n2-c2ccccc2)cc1	11µM*	?	?	-15%	-12%	-5%
COc1ccc2c(c1)CO[C@H]([C@H](O)CO)[C@H]2C=Cc1ccccc1	·	-6%[14.2 µM]	·	·	?	·
CCCc1nc(SCC(=O)Nc2ccc(N3CCOCC3)cc2)c2ccccc2n1	-11%	0.71µM*	-19%	?	13%	-28%
O[C@@H]1CN(CC2CCCCC2)[C@@H](c2ccc(Cl)cc2)C[C@H]1n1cc(C2CC2)nn1	?	·	14µM*	?	·	·
COc1cccc(-c2cc(C(=O)NC3CC3)c3ccccc3n2)c1	·	·	·	?	·	-21%
Cc1cccc(NC(=S)N(CCCN2CCCC2)Cc2cccn2Cc2ccc(Cl)cc2)c1	?	7.1µM*	-24%	-19%	?	0%
COCC(=O)N1CCC2(CCCN(c3ncccn3)C2)CC1	·	·	·	-5%	·	·
Cc1ccc(C(=O)Nc2nc(-c3ccccn3)cs2)o1	·	·	·	28%	·	-27%
O=C(Nc1nc(-c2ccccn2)cs1)c1ccc([N+](=O)[O-])o1	?	?	-13%	2%	?	10µM*
Cn1c(=O)c2c(nc(CN3CCN(C(=O)c4ccco4)CC3)n2Cc2ccc(Cl)cc2)n(C)c1=O	·	18%	·	-8%	-1%	?
CCCCCCCNC(=O)C1(CC2CC(c3cccc(Br)c3)=NO2)CCNCC1 (configuration not stated)	?	·	11µM*	-14%	·	25µM*
O=C1NN(c2ccccc2)C(=O)/C1=C\c1ccc(-c2cc([N+](=O)[O-])ccc2O)o1	-14%	7%[46.1 µM]	-6%	-10%	-7%[46.1 µM]	-18%
O=C1NC(=O)N(c2ccccc2)C(=O)/C1=C/c1ccc(Sc2ccccc2)o1	·	?	·	?	0%	25µM*
Nc1ccc(-c2ccc3ccccc3n2)cc1	·	6.3µM*	·	·	?	·
CCN1C(=O)C2(c3ccccc31)c1c(oc3ccc(C)cc3c1=O)C(=O)N2CCCOC(C)C (configuration not stated)	-2%	0%[46.1 µM]	0%	17%	-6%[46.1 µM]	0%
Cc1ccc(Cl)cc1NC(=O)C(NS(=O)(=O)c1cccc2nsnc12)c1ccccc1 (configuration not stated)	-7%	-29%[46.1 µM]	-11%	-7%	10%[46.1 µM]	1%
Cc1ccc(S(=O)(=O)Nc2c(C)nn(C)c2C)cc1	-7%	-10%	-8%	·	-23%	50%
